Assay outcomes deposited in PubChem BioAssay by several laboratories.
HTR5A inv ag: inverse agonist of human HTR5A in OPRM1-OPRD1 counter-screen. P47898. HTR5A cell line, luminescence, inverse agonism. inhibition, % at 9.3 µM. hit rate 0.083% among 340,000; in the data active = inhibition mostly above about 23%, no sharp cut-off; inactive = mostly below about 18%
MOR-DOR inv ag: mu-delta opioid heterodimer inverse agonism; cell-based MOR-DOR heterodimer luminescence; inhibition, % at 9.3 µM; P35372+P41143; hit rate 0.21% among 340,000; in the data active = inhibition above about 22%, passing the limit was not always enough
Target sequence (P35372 whole entry, looked up): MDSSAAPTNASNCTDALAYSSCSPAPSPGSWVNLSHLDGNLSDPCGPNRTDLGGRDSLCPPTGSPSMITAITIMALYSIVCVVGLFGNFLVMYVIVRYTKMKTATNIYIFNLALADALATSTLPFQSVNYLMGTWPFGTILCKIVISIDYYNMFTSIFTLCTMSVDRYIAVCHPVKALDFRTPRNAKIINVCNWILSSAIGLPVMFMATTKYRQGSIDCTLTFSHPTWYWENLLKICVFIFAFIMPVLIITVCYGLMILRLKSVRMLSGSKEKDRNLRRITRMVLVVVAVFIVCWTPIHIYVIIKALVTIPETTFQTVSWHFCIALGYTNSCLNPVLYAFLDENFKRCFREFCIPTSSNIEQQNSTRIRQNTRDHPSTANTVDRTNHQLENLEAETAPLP
Target sequence (P41143 whole entry, looked up): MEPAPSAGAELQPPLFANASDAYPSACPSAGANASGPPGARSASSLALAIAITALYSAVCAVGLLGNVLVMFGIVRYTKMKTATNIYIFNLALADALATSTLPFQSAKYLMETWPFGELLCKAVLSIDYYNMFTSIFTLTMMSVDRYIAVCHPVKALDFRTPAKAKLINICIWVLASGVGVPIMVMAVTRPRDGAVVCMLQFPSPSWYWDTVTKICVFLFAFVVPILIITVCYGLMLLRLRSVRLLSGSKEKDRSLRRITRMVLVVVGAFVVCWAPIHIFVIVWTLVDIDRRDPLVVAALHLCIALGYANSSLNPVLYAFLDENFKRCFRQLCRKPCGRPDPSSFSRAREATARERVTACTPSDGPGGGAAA
OPRM1-OPRD1 ag: agonists of human mu-delta opioid receptor heterodimerization; cells, OPRM1-OPRD1 heterodimerization, luminescence; AID 504326; activation, % at 9.3 µM; hit rate 0.3% among 340,000
HTR5A ag ctr: activates human HTR5A in OPRM1-OPRD1 agonist counter-screen; HTR5A agonist assay, luminescence, cell-based; activation, % at 9.3 µM; hit rate 0.61% among 340,000; AID 504692; in the data active = activation mostly above about 9.5%, no sharp cut-off; inactive = mostly below about 7.6%
PolyA inh: blocks polyadenylation in yeast reporter cells. activity score, % at 12 µM. hit rate 0.02% among 300,000. AID 1875. S. cerevisiae SKY197-pL101 polyadenylation reporter, beta-gal luminescence; efflux-impaired pdr1/pdr3 knockout yeast; score 100 = 6 SD above DMSO;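 active = lowest replicate activity score at least 50, where 100 means six control SD above control mean; inconclusive = lowest score under 50 but half or more replicates reach 50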;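 also: yeast exposed to compound for 9 h at 30 °C; higher score means more reporter readthrough which indicates perturbed polyadenylation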
NALP1 inh: NALP1 inhibition; S. cerevisiae NALP1/ASC/caspase-1 growth, X-gal OD620, 72 h; inhibition, % at 10 µM; hit rate 0.61% among 280,000; in the data active = inhibition mostly above about 24%, no sharp cut-off; inactive = mostly below about 32%
MOR-DOR ag conf: OPRM1-OPRD1 heterodimer agonism, confirmation. shares compounds with OPRM1-OPRD1 ag. cells, MOR-DOR heterodimerization, luminescence complementation. activation, % at 9.3 µM. hit rate 45% among 830
HTR5A ag counter: HTR5A agonism, opioid heterodimer counter-screen; HTR5A agonist counterscreen, cell luminescence; shares compounds with OPRM1-OPRD1 ag; AID 504905; activation, % at 9.3 µM; hit rate 8% among 830; in the data active = activation above about 17%
OPRM1-D1 inv cf: OPRM1-OPRD1 heterodimer inverse agonism, confirmation. shares compounds with MOR-DOR inv ag. cells expressing OPRM1/OPRD1 heterodimer, luminescence. inhibition, % at 9.3 µM. hit rate 20% among 580. AID 504900; in the data active = inhibition above about 32%
HTR5A inv ctr2: HTR5A inverse agonism, opioid heterodimer counter-screen | HTR5A-expressing cells, luminescence | 580 tested, under 10 active | shares compounds with MOR-DOR inv ag | inhibition, % at 9.3 µM; call rule not given here
Of the large screens only hits and unclear results are named; the others gave an inactive call (follow-up assays come after a bar, where shown). In the library only some 1.6% were active in any assay of this set; here they are far more common. Rule as the data show it, unless noted: active = activation above about 18%; inactive = the rest.

CCOC(=O)C1(Cc2ccccc2Cl)CCN(C(=O)c2cnccn2)CC1	none
O=C(Nc1ccc(Br)cc1)c1cc([N+](=O)[O-])cc([N+](=O)[O-])c1	OPRM1-OPRD1 ag 22.4 | MOR-DOR ag conf inactive | HTR5A ag counter inactive
C=CCn1c(SCC(=O)Nc2ncc(Cc3cc(C(F)(F)F)ccc3Cl)s2)nnc1-c1ccncc1	none
Cc1cc(C)nc(NNS(=O)(=O)c2c(F)cc(F)cc2Br)n1	MOR-DOR inv ag 31 (no result: PolyA inh, NALP1 inh) | OPRM1-D1 inv cf inactive | HTR5A inv ctr2 inactive
O=C(Nc1ccccc1C(F)(F)F)C1CCCC1	none
Cc1cccc(NC(=S)NC(=O)c2ccco2)n1	MOR-DOR inv ag 22 | OPRM1-D1 inv cf inactive | HTR5A inv ctr2 inactive
CC1CN(c2ccccc2)NC1=O (stereo unspecified)	MOR-DOR inv ag 48 | OPRM1-D1 inv cf inactive | HTR5A inv ctr2 inactive
CC(C)C1CC(CCNCc2ccc(N(C)C)cc2)(c2ccccc2)CCO1 (stereo unspecified)	OPRM1-OPRD1 ag 21.1 | MOR-DOR ag conf 25.0 | HTR5A ag counter inactive
CN1CCN(c2ccc(NC(=O)COc3cccc4ccccc34)cc2)CC1	OPRM1-OPRD1 ag 25 | MOR-DOR ag conf inactive | HTR5A ag counter 39
CN(C)C(CNC(=O)c1cccc(S(=O)(=O)Nc2ccc(SC(F)F)cc2)c1)c1ccccc1 (stereo unspecified)	OPRM1-OPRD1 ag 38 (no result: PolyA inh, NALP1 inh) | MOR-DOR ag conf inactive | HTR5A ag counter inactive
COc1ccc(CC(=O)NNC(=O)COc2ccc(Cl)cc2C)cc1S(=O)(=O)N1CCOCC1	none (no result: PolyA inh, NALP1 inh)
COc1ccc(C2C(C#N)=C(N)N(c3sc4c(c3C#N)CCCC4)C3=C2C(=O)CC(C)(C)C3)cc1OC (stereo unspecified)	OPRM1-OPRD1 ag 23 | MOR-DOR ag conf 31 | HTR5A ag counter 25
O=C(NNc1ccc([N+](=O)[O-])cc1)Nc1ccccc1	none
Cc1ccc(-n2cccn2)c(CN2CCC(CO)(CCc3ccccc3)CC2)c1	OPRM1-OPRD1 ag 29 | MOR-DOR ag conf inactive | HTR5A ag counter inactive
CN(C)C(CNC(=O)c1cccc(S(=O)(=O)N(C)C)c1)c1ccccc1 (stereo unspecified)	OPRM1-OPRD1 ag 33 | MOR-DOR ag conf inactive | HTR5A ag counter 26
CC(=O)Oc1ccc(OC(C)=O)c(SCCCCCN2CCOCC2)c1	MOR-DOR inv ag 29 | OPRM1-D1 inv cf inactive | HTR5A inv ctr2 inactive
NC1=C(Cl)C(=O)c2ccc(S(N)(=O)=O)cc2C1=O	OPRM1-OPRD1 ag 38.7, HTR5A ag ctr 15.8 (no result: PolyA inh, NALP1 inh) | MOR-DOR ag conf inactive | HTR5A ag counter inactive
CCN(CC)C(=O)Cn1cc(C(=O)C(=O)NCc2ccccn2)c2ccccc21	none
Nc1c(NCCN2CCCCC2)c2ccccc2oc1=O	OPRM1-OPRD1 ag 53.3 | MOR-DOR ag conf inactive | HTR5A ag counter inactive
Cc1cccc(NC(=O)c2cc(-c3cc(C)ccc3O)n[nH]2)c1	OPRM1-OPRD1 ag 18 | MOR-DOR ag conf inactive | HTR5A ag counter inactive
Cc1cc(Br)ccc1N=C1C(=O)Nc2ccccc21	MOR-DOR inv ag 50 | OPRM1-D1 inv cf inactive | HTR5A inv ctr2 inactive
COc1ccc(NC(=S)N2CCN(S(=O)(=O)c3ccc(F)cc3)CC2)cc1	none (no result: PolyA inh)
CC1CCCCN1CCNC(=O)C1CCN(S(=O)(=O)N2CCCCC2)CC1 (stereo unspecified)	MOR-DOR inv ag 13 | OPRM1-D1 inv cf inactive | HTR5A inv ctr2 inactive
CN1CCN(c2ccc(NC(=O)COc3ccc4ccccc4c3)cc2)CC1	none
COc1ccc(CNC(=S)NNC(=O)c2cc3ccccc3o2)cc1	none
COc1ccc(OCCCC(=O)OCC(=O)N2CCN(S(=O)(=O)c3ccc(C)cc3C)CC2)cc1	none (no result: PolyA inh, NALP1 inh)
Cc1cc(OC(F)F)ccc1NC(=S)NCCc1ccccc1	none
Cc1sc(NC(=S)NC(=O)C2CCCCC2)c(C(N)=O)c1C	OPRM1-OPRD1 ag 18.9 | MOR-DOR ag conf 21.0 | HTR5A ag counter inactive
Cc1cccc(-c2cc3c(nn2)-c2ccccc2C3=O)c1	MOR-DOR inv ag 88 | OPRM1-D1 inv cf inactive | HTR5A inv ctr2 inactive
CCCS(=O)(=O)c1c(S(=O)(=O)CCC)c2ccc(C(N)=O)cn2c1C(=O)c1ccc(OC)cc1	none
COCc1cc(C)nc(N2CCN(c3ccccc3)CC2)c1C#N	none
CC(=O)CSc1ccc(S(=O)(=O)N2CCN(C)CC2)cn1	none (no result: PolyA inh, NALP1 inh)
S=c1[nH]nc(-c2ccncc2)n1/N=C/c1cccc(Cl)c1	none (no result: HTR5A inv ag, MOR-DOR inv ag, OPRM1-OPRD1 ag, HTR5A ag ctr, NALP1 inh)
COc1ccc(CCCN2CCC(CN3C(=S)NC[C@@H]3Cc3ccccc3)CC2)cc1OC	none (no result: PolyA inh, NALP1 inh)
O=C(CCC(=O)OCc1ccc([N+](=O)[O-])cc1)Nc1ccccc1Cl	none
O=C(COC(=O)c1ccccc1F)c1ccc(-n2nncc2-c2ccco2)cc1	MOR-DOR inv ag 33 | OPRM1-D1 inv cf inactive | HTR5A inv ctr2 inactive
COc1ccc(C)cc1N(CC(=O)Nc1cccnc1)S(=O)(=O)c1ccc(C)cc1	OPRM1-OPRD1 ag 69.3 | MOR-DOR ag conf inactive | HTR5A ag counter inactive
COc1ccccc1N1CCN(C(c2cccs2)C(C)NC(=O)c2ccco2)CC1 (stereo unspecified)	OPRM1-OPRD1 ag 91.3 | MOR-DOR ag conf 119.3 | HTR5A ag counter inactive
Cc1ccc(C(=O)/C=C/c2ccc(F)cc2)o1	none
CCOC(=O)C1(Cc2ccccc2)CCN(Cc2cccc3nccnc23)CC1	none
CC(=O)c1cn(CC(=O)Nc2ccccc2Cl)c2ccccc12	none
Cc1ccc(C(=O)COC(=O)c2ccncc2)cc1[N+](=O)[O-]	MOR-DOR inv ag 49 | OPRM1-D1 inv cf inactive | HTR5A inv ctr2 inactive
